# Most compounds without a hit are left out; they make up all but 21% or so of the library.
# Pf growth 96h = P. falciparum growth inhibition at 96 hours | hit rate 6.9% among 320,000 | Potency, µM (top dose mostly 28.7 µM), without a hit: at the highest dose activity change, negative = inhibition, usual class: inhibitors | P. falciparum luciferase reporter growth, 96 h; note: potency is the fitted concentration of half-maximal effect; % is set by controls: 0 for no effect and ±100 for the full control effect
#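 Cell-based qHTS: luciferase-tagged P. falciparum in erythrocytes (2% hematocrit, 0.05% parasitemia final) incubated with compounds for 96 hours, 37 C, 5% CO2; luciferase detection reagent then added and luminescence measured.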
# HCV inhibitor = inhibitors of hepatitis C virus infection; AID 651820; Huh7.5.1 HCVcc-Cre infection, luciferase reporter, 44 h; Potency, µM (series often up to 41.8 µM), for the others: top-dose activity change, negative = inhibition, hits mostly inhibitors; hit rate 3.4% among 340,000; note: potency is the fitted concentration of half-maximal effect; % is set by controls: 0 for no effect and ±100 for the full control effect
#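 Reporter virus HCVcc-Cre (~0.5 moi) infects cells exposed to compound; seeding density 1,000 cells/well with 4 h settling beforehand. Luminescence, 15 sec read, taken 44 h post-infection following a 15 min RT substrate incubation.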
# Cycloheximide cs = counter-screen hit for Shiga toxin inhibitors, cycloheximide | cell reporter, cycloheximide protein synthesis inhibition counterscreen | max response, % | hit rate 12% among 300,000; in the data active = max response mostly above about 13%, no sharp cut-off; inactive = mostly below about 14%; note: read at 38.3 µM for the half of the compounds with a filed dose; 0% is about no effect
# Shiga toxin inh = inhibitors of Shiga toxin in Vero cells. Vero cells, Shiga toxin protein synthesis inhibition reporter. inhibition, % at 38.7 µM. hit rate 9.2% among 290,000; in the data active = inhibition mostly above about 28%, no sharp cut-off; inactive = mostly below about 43%; note: 0% is about no effect
# AMA1 RON2 block = inhibitors of Plasmodium falciparum AMA1-RON2 interaction | AlphaScreen AMA1-biotinylated RON2 peptide binding | Potency, µM (highest dose often 58.2 µM), for inactives: at the highest dose activity change, negative = inhibition, hits mostly inhibitors | hit rate 0.2% among 360,000;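 note: potency is the fitted concentration of half-maximal effect; 0% = vehicle wells and -100% = peptide control; nearly all actives have a fitted effect of over 45% in size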
#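 AMA1 (3D7) with his tag at 25 nM final met compounds first, then biotinylated RON2 peptide at 25 nM; detection used donor plus acceptor beads, 10 µg/mL apiece, read by AlphaScreen after 30 min at room temperature.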
# Pf growth 48h = P. falciparum growth inhibition at 48 hours (one generation); Potency, µM (doses to about 28.7 µM), inactives show at the top dose activity change, negative = inhibition, hits mostly inhibitors; P. falciparum luciferase growth in erythrocytes, 48 h; hit rate 5.9% among 310,000; note: potency is the fitted concentration of half-maximal effect; % is set by controls: 0 for no effect and ±100 for the full control effect
#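 Parasite viability was followed by luminescence of a genomically integrated firefly luciferase. Cultures held 0.1% parasitemia at 2% hematocrit (final), incubated under 5% CO2 at 37 C.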
# Numbers without * were called inactive; ? = inconclusive; . = no result given; [ ] = remark or other dose. Unless noted, calls come from the whole dose curve; as a rule, active = well fitted curve in the direction sought with a large enough effect; inconclusive = small, poorly fitted or top-dose-only effect, or another doubt; inactive = no such curve, though single readings can be large; an effect the other way counts as inactive or inconclusive.
SMILES,Pf growth 96h,HCV inhibitor,Cycloheximide cs,Shiga toxin inh,AMA1 RON2 block,Pf growth 48h
Cc1[nH]c2ccccc2c1C(=O)C(=O)Nc1ccc2c(c1)OCCO2,-22.9%,-8.1%,34.2*,95.8*,4.5%,-29.1%
Cc1cccc(CCNC(=O)C2CC(O)CN2C(=O)Nc2ccccc2)c1 (centres undefined),.,.,.,.,-2.9%,.
COc1ccc(C2OC(=O)CC2C(=O)NCc2ccc(Cl)cc2)cc1OC (centres undefined),39.0%,5.5%,34.0*,84.6*,-3.3%,107.6%
CC1(C(=O)Nc2ccc(Cl)c(Cl)c2)CCN1C(=O)Cc1ccc(-c2ccccc2)cc1 (centres undefined),.,.,.,.,-0.2%,.
CCOC(=O)Cc1nnc(-c2ccccc2)o1,?,12.9%,22.3*,35.9,43.9%,15.9%
COc1ccc(CCN2CC(C(=O)NCCc3ccccc3)CC2=O)cc1OC (centres undefined),?,15.7%,36.4*,171.9*,-4.4%,93.8%
CCOC(=O)C(CC)n1cnc2c(nnn2-c2cccc(OC)c2)c1=O (centres undefined),2.1%,-4.4%,17.0*,17.6,-1.6%,9.6%
Cc1ccc(-c2ccc(=O)n(CC(=O)NCCC(C)C)n2)cc1,27.4%,1.3%,-1.7,-1.5,14.0%,5.3%
Cc1c(C(=O)N(Cc2ccncc2)CC2CCCO2)oc2c(F)cccc12 (centres undefined),10.4µM*,1.8%,-2.7,-2.8,-4.6%,-27.6%
CC(=O)ON=C1C=CC(=C(C#N)c2ccccc2)C=C1,.,.,.,.,28.2µM*,.
CCC(NC(=O)c1ccccc1NC(=O)c1ccccc1)C(=O)NNC(=O)c1cccnc1 (centres undefined),12.1%,-10.1%,11.5,-17.9,78.0%,26.4%
CC(=O)/C(=C\N(C)C)Sc1ccc(Cl)cc1,?,-6.1%,7.3,-13.1,-11.4%,?
CCC(=O)Oc1ccc(NC(=O)c2ccc(S(=O)(=O)N3CCCC3)cc2)cc1,.,.,.,.,4.4%,.
CCOC(=O)CN(C(=O)CSc1nnc(COc2ccc(OC)cc2)n1C)c1ccccc1,11.7µM*,20.9%,-9.1,15.3,29.3%,?
CCOc1ccc2nc(N3CCCC(C(=O)NCCCN4CC(C)CC(C)C4)C3)sc2c1 (centres undefined),?,?,31.7*,23.1,-1.0%,?
COCCOC(=O)C1=C(C)NC(C)=C(C(=O)OC/C=C/c2ccccc2)C1c1cccc([N+](=O)[O-])c1 (centres undefined),8.49µM*,.,-5.3,14.4,.,10.7µM*
CCN(C(=O)Cc1cccs1)c1nnc(-c2cc(OC)c(OC)c(OC)c2)s1,-17.4%,?,-1.4,-4.1,5.4%,5.22µM*
COc1ccc(NC(=O)CSc2nccn2Cc2ccco2)cc1,-7.4%,15.0%,56.2*,123.8*,-10.2%,104.6%
Oc1ccc2ccccc2c1/C=N/c1nc2c(s1)CCCC2,-10.3%,-11.4%,13.6*,5.1,-4.9%,.
CCOc1cc(C(=S)N2CCCC2)ccc1OCC(=O)Nc1c(C)cc(C)cc1C,41.1%,?,-2.6,-4.3,30.9%,2.33µM*
CCOCc1c(C(=O)OCC(=O)NCc2ccc(F)cc2)oc2ccccc12,14.5%,-10.8%,.,.,21.0%,-17.8%
COC(=O)c1ccc(C(=O)OC)c(NC(=O)CS(=O)(=O)Cc2ccccc2)c1,5.22µM*,6.4%,-1.3,-8.1,-0.4%,5.8%
COC(=O)[C@@H](NC(=O)CCc1nnc(-c2ccsc2)o1)C(C)C,-13.3%,14.3%,49.9*,30.5,-5.0%,13.9%
Cc1ccc(NC(=O)C2CSC3(C)CCC(=O)N23)cc1S(=O)(=O)N1CCCCCC1 (centres undefined),?,?,.,.,0.0%,?
c1ccc(-c2nnnn2-c2ccccn2)cc1,.,-0.8%,.,.,-2.4%,.
SMILES,Pf growth 96h,HCV inhibitor,Cycloheximide cs,Shiga toxin inh,AMA1 RON2 block,Pf growth 48h
Cc1cc(S(=O)(=O)NCc2ccccc2)ccc1OCC(=O)NCc1ccncc1,?,-0.5%,48.6*,80.2*,-14.8%,?
COc1cccc(-c2nnc(SCc3cccnc3)o2)c1,.,12.8%,66.9*,97.7*,-0.1%,49.3%
CCC(=O)NC(=S)Nc1ccc(NC(=O)c2cccc([N+](=O)[O-])c2C)cc1,-24.7%,?,-2.3,-10.5,-7.3%,6.9%
Cc1ccc(NS(=O)(=O)c2ccc(NC(=O)c3cccs3)cc2)cc1,?,17.3%,-1.8,-0.7,8.2%,7.6%
Cc1ccc(C(=O)Oc2cc(N)n(S(=O)(=O)c3ccc(C)cc3)n2)cc1,40.7%,4.5%,-0.2,1.4,4.0%,-3.1%
CC(C)OC(=O)C1C(=O)CC(C)(O)C(C(=O)OC(C)C)C1c1cccc([N+](=O)[O-])c1 (centres undefined),?,10.1%,7.0,37.8,7.2%,?
O=C(NCCOc1ccccc1)C1C(=O)Nc2ccccc2C(=O)N1C1CCCCC1 (centres undefined),.,.,.,.,-3.7%,.
CSCCC(NC(=O)c1ccccc1)C(=O)Nc1ccc(NC(C)=O)cc1 (centres undefined),61.3%,9.1%,-1.6,9.5,.,12.7%
CCN(CC(=O)Nc1ccccc1C(F)(F)F)C(=O)C1CSC2(C)CCC(=O)N12 (centres undefined),10.9%,19.0%,.,.,36.8%,7.2%
COc1ccc(NC(=O)CSc2nccn2Cc2ccco2)cc1OC,17.4%,-27.5%,27.5*,35.7*,-4.2%,64.8%
O=C1C(c2ccc(F)cc2)N(Cc2ccc3c(c2)OCO3)C(=O)CN1C1CCCCC1 (centres undefined),37.0%,15.0%,-2.6,-11.9,0.0%,?
COc1ccc(NC(=O)COc2ccccc2C)cc1S(=O)(=O)N1CCCCC1,?,8.91µM*,.,.,-2.5%,-18.7%
C=CC[C@@H](CC(=O)N[C@H](CO)Cc1ccccc1)C(=O)N[C@H](COC(=O)[C@@H](CC=C)Cc1ccc(F)cc1)Cc1ccccc1,.,0.4%,.,.,1.8%,.
C/C=C/c1ccc(OCC(=O)Nc2ccc(C(N)=O)cc2)c(OC)c1,-19.6%,?,0.8,-6.0,-5.4%,-10.9%
CCN(CC(=O)N1CCN(C)CC1)S(=O)(=O)c1ccc(Cl)cc1,9.28µM*,-5.4%,-0.8,6.0,-1.2%,-13.6%
CC1=C(C(=O)Nc2ccccn2)C(c2ccc(Br)cc2)NC(=S)N1 (centres undefined),50.3%,-11.7%,36.9*,50.4*,2.2%,36.7%
Cc1ccccc1CSCc1ccc(C(=O)NCCCN2CCOCC2)o1,0.0%,5.1%,-3.7,-6.7,-2.1%,18.4%
O=C(O)c1ccc2oc(SCC(=O)N3CCCCC3)nc2c1,.,2.2%,22.9*,58.0*,-0.9%,116.4%
COc1ccc2[nH]cc(C(=O)CN3CCCCC3)c2c1,?,-23.5%,27.2*,2.7,-0.3%,-14.7%
Cc1c(C(=O)OC2CCCC2C)[nH]c2c1C(=O)CCC2 (centres undefined),-15.0%,?,48.2*,63.9*,-17.3%,-7.6%
CC(C)COc1ccc(C(=O)Nc2ccc([N+](=O)[O-])cc2)cc1,-14.2%,?,30.3*,51.4*,9.3%,-11.1%

# Screening results deposited in PubChem BioAssay by National Center for Advancing Translational Sciences (NCATS).
